From PubChem BioAssay (NCATS)
Several values for one entry are separate records, joined by “and”; a condition that tells them apart may be missing. Equal entries are not always repeated. Inconclusive results are not listed. Where a call stands in place of a potency, no number is given. Where a structure was tested more than once in an assay, its records may differ in their call. Activity calls are given as the source filed them. The call rests on the fitted dose curve; in most records, active means well fitted inhibition curve with a large enough effect; inconclusive means small, poorly fitted or top-dose-only effect; inactive means flat fitted curve, though single readings scatter.

Tests used:
[1] = biological target: Glutathione peroxidase 1 (Homo sapiens) (UniProt P07203); assay: Primary qHTS Assay for Inhibitors of Recombinant Selenoprotein Glutathione Peroxidase 1 (GPX1) (AID 1845191); conditions: recombinant GPX1, GR-coupled NADPH fluorescence, 15 min; series mostly up to 48.8 µM; further: nearly all actives have a fitted effect of over 65% in size; further: potency means the concentration at half of the fitted maximal effect
Sequence of Glutathione peroxidase 1 (Homo sapiens) (P07203 whole entry, looked up): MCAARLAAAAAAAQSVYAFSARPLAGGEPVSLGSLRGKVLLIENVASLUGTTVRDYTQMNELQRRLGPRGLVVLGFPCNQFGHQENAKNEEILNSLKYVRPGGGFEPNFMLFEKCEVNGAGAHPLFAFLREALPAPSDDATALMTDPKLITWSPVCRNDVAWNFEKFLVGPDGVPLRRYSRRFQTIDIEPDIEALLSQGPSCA
Procedure, shortened: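 10 nM GPX1 + cpd, 30 min RT; start w/ 1 mM GSH, 0.5 mM cumene hydroperoxide, 0.5 mM NADPH, 100 nM GR, 0.01% BSA; buffer 50 mM Tris-HCl pH 7.5, 2 mM EDTA, 150 mM NaCl; Fl 340/450, 0 & 15 min.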

[2] = biological target: Phospholipid hydroperoxide glutathione peroxidase GPX4 (Homo sapiens) (UniProt P36969); assay: Primary qHTS Assay for Inhibitors of Recombinant Selenoprotein Glutathione Peroxidase 4 (GPX4) (AID 1845192); conditions: recombinant GPX4, GR-coupled NADPH fluorescence, 15 min; series mostly up to 50 µM; further: nearly all actives have a fitted effect of over 65% in size; further: potency means the concentration at half of the fitted maximal effect
Sequence of Phospholipid hydroperoxide glutathione peroxidase GPX4 (Homo sapiens) (P36969 whole entry, looked up): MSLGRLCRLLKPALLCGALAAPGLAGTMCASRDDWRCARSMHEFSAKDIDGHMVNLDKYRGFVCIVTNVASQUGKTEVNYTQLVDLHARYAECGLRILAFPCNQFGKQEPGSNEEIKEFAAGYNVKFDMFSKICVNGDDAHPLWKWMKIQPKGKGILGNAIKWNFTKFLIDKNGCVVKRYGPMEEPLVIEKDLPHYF
Procedure, shortened: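 NADPH consumption, followed by fluorescence at 340/450 nm between 0 and 15 min, reports GPX4 activity via coupled glutathione reductase (100 nM). Enzyme 200 nM was pre-exposed to compound 30 min; 0.5 mM cumene hydroperoxide and 1 mM GSH served as substrates.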

[3] = biological target: Luciferin 4-monooxygenase (Photinus pyralis) (UniProt P08659); assay: Primary firefly luciferase (FLuc) qHTS assay for identification of artifact compounds. (AID 1845220); conditions: purified firefly luciferase, luminescence, 5 min; series mostly up to 54.1 µM; further: nearly all actives have a fitted effect of over 60% in size
Procedure, shortened: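 Cell-free, 1536-well qHTS. Buffer pH 7.6 with 0.01% Tween-20 and 0.05% BSA; 10 uM D-luciferin, 10 uM ATP; 10 nM P. pyralis luciferase; luminescence after 5 min.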

| Compound | Potency [1] | Potency [2] | outcome [3] | activity change, negative = inhibition [3] |
| --- | --- | --- | --- | --- |
| CC(=O)Oc1c(C)c(C)c2c(c1C)CC[C@@](C)(CCC[C@H](C)CCC[C@H](C)CCCC(C)C)O2 | inactive | inactive |  |  |
| CCC(=O)c1ccc(O)cc1 | inactive | inactive |  |  |
| Cn1cc[nH]c1=S | inactive | inactive |  |  |
| CCCCC(CC)COC(=O)c1ccccc1O (stereo not drawn) | inactive | inactive |  |  |
| COc1ccccc1O | inactive | inactive |  |  |
| NS(=O)(=O)c1cc2c(cc1C(F)(F)F)NC(Cc1ccccc1)NS2(=O)=O (stereo not drawn) | inactive | inactive |  |  |
| CN1[C@@H]2CC[C@H]1CC(OC(=O)C(O)c1ccccc1)C2 (stereo partly drawn) | inactive | inactive |  |  |
| C[C@H]1O[C@H](O[C@H]2[C@H](O)[C@@H](O)[C@@H](O[C@H]3[C@H](O)[C@@H](O)[C@H](O)O[C@@H]3CO)O[C@@H]2CO)[C@H](O)[C@@H](O)[C@@H]1N[C@H]1C=C(CO)[C@@H](O)[C@H](O)[C@H]1O | inactive | inactive |  |  |
| Cc1cccc(Nc2cc(Cl)nc(SCC(=O)O)n2)c1C | inactive | inactive | inactive |  |
| CN1CCOC(c2ccccc2)c2ccccc2C1 (stereo not drawn) | inactive | inactive | inactive |  |
| CC(=O)NC(Cc1ccccc1)C(=O)O (stereo not drawn) | inactive | inactive | inactive [at 86.2 µM] |  |
| CCOC(CN1CCN(CC(C)C(=O)c2ccccc2)CC1)c1ccccc1 (stereo not drawn) | inactive | inactive | inactive |  |
| COc1ccc2[nH]c(S(=O)Cc3ncc(C)c(OC)c3C)nc2n1 (stereo not drawn) | 9.04 µM (active) and inactive and 11.4 µM (active) | inactive | inactive |  |
| CCN(CC)C(=O)Nc1ccc(OCC(O)CNC(C)(C)C)c(C(C)=O)c1 (stereo not drawn) | inactive | inactive | inactive |  |
| Nc1nc2c(ncn2CCC(CO)CO)c(=O)[nH]1 | inactive | inactive | inactive |  |
| c1ccc(CN(CC2=NCCN2)c2ccccc2)cc1 | inactive | inactive | inactive |  |
| C[C@@H]1CCN(C(=O)[C@H](CCCN=C(N)N)NS(=O)(=O)c2cccc3c2NC[C@H](C)C3)[C@@H](C(=O)O)C1 | inactive | inactive |  |  |
| COc1cc(C)c(Cc2cnc(N)nc2N)cc1OC |  | inactive |  |  |

| Compound | Potency [1] | Potency [2] | outcome [3] | activity change, negative = inhibition [3] |
| --- | --- | --- | --- | --- |
| CCCCN1CCCC[C@H]1C(=O)Nc1c(C)cccc1C | inactive | inactive | inactive |  |
| CN(C)CCN(Cc1ccccc1)c1ccccn1 |  | inactive |  |  |
| CS(=O)(=O)c1ccc([C@@H](O)[C@@H](CF)NC(=O)C(Cl)Cl)cc1 | inactive | inactive | inactive |  |
| C[C@@H]1CN(c2c(F)c(F)c3c(=O)c(C(=O)O)cn(C4CC4)c3c2F)C[C@H](C)N1 | inactive | inactive |  | 2.25% [at 11.6 µM] (inactive) |
| Cc1ccc(C(C)C)cc2c(C)ccc1-2 |  | inactive |  |  |
| C[C@]12CC[C@@H]3c4ccc(O)cc4CC[C@H]3[C@@H]1CC[C@@H]2OC(=O)CCC1CCCC1 | inactive | inactive | inactive |  |
| CC(C)(O)c1ccccc1CC[C@@H](SCC1(CC(=O)O)CC1)c1cccc(/C=C/c2ccc3ccc(Cl)cc3n2)c1 | inactive | inactive | inactive |  |
| O=c1[nH]cnc2c1ncn2[C@@H]1O[C@H](CO)[C@@H](O)[C@H]1O | inactive | inactive | inactive |  |
| OCC(O)CN1CCN(c2ccccc2)CC1 (stereo not drawn) | inactive | inactive | inactive |  |
| CCOC(=O)[C@H](CCc1ccccc1)N[C@@H](C)C(=O)N1C(=O)N(C)C[C@H]1C(=O)O | inactive | inactive | inactive |  |
| Cc1ccc2nc(N)[nH]c(=O)c2c1Sc1ccncc1 | inactive | inactive | inactive |  |
| Cn1c(=O)c2c(ncn2CC2OCCO2)n(C)c1=O | inactive | inactive | inactive |  |
| CCCCOc1cc(C(=O)OCCN(CC)CC)ccc1N | inactive | inactive | inactive |  |
| COc1ccc2cc1Oc1ccc(cc1)C[C@H]1c3c(cc4c(c3Oc3cc5c(cc3OC)CCN(C)[C@@H]5C2)OCO4)CCN1C | inactive | inactive | inactive |  |
| Nc1ccc(S(=O)(=O)Nc2nccs2)cc1 | inactive | inactive | inactive |  |
| CC/C=C(\C(=O)N[C@@H]1C(=O)N2C(C(=O)OCOC(=O)C(C)(C)C)=C(COC(N)=O)CS[C@H]12)c1csc(N)n1 | 9.04 µM (active) | 11.2 µM (active) and inactive | inactive |  |
| C[C@@H]1C[C@H]2[C@@H]3C[C@H](F)C4=CC(=O)C=C[C@]4(C)[C@@]3(F)[C@@H](O)C[C@]2(C)[C@@]1(O)C(=O)CO | inactive | inactive | inactive |  |
| CCOc1ccc2ccccc2c1C(=O)N[C@@H]1C(=O)N2[C@@H]1SC(C)(C)[C@@H]2C(=O)O | inactive | inactive | inactive |  |
